From PubChem BioAssay (Tox21)
Records with an inconclusive call do not appear. Activity calls are given as the source filed them. Unless noted, calls follow the shape of the dose curve; as a rule, active = well fitted curve in the direction sought with a large enough effect in the repeat runs; inconclusive = weak or mixed curves; inactive = no such curve, though single readings can be large; an effect the other way counts as inactive or inconclusive.

Legend:
[1] = qHTS assay for small molecules that induce genotoxicity in human embryonic kidney cells expressing luciferase-tagged ATAD5 (AID 651632); also: nearly all actives have a fitted effect of over 15% in size; also: potency is read from the fitted curve at half-maximal effect
Method in brief: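 Cells were seeded at 2,000 per well, dosed with compound, and incubated 16 hr at 37C in 5% CO2. Luciferase activity was then quantified after a 30 min room-temperature incubation with Amplite.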

[2] = qHTS assay for small molecule disruptors of the mitochondrial membrane potential - cell viability (AID 720634; calls by dose curve; also: nearly all actives have a fitted effect of over 20% in size; also: potency is read from the fitted curve at half-maximal effect)
Method in brief: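 Cytotoxicity was measured by ATP quantitation in HepG2 wells that had first been treated with compound for 1 hr and stained with m-MPI dye; CellTiter-Glo incubation was 30 min at room temperature.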

[3] = qHTS assay for small molecule disruptors of the mitochondrial membrane potential (AID 720635); also: potency is read from the fitted curve at half-maximal effect
Method in brief: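 Mitochondrial membrane potential tracked with Mito-MPS dye, red aggregates (ex 540/em 590 nm) against green monomers (ex 490/em 535 nm). Compound treatment 1 hr at 37C, dye 30 min in HepG2.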

[4] = qHTS assay to test for compound auto fluorescence at 535 nm (green) in HepG2 cells (AID 720675)
[5] = qHTS assay to test for compound auto fluorescence at 590 nm (red) in HEK293 cells (AID 720679)
Method in brief: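 Intensity at 540nm excitation and 590nm emission is reported as Rose Bengal sodium-equivalent autofluorescence. Measurements followed overnight exposure (37C, 5% CO2) of HEK293 cells, 2,000 per well, to 23 nL compound.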

[6] = qHTS assay to test for compound auto fluorescence at 460 nm (blue) in HEK293 cell free culture (AID 720681)
Method in brief: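 Blue fluorescence (Ex 405/Em 460 nm, triamterene-equivalent) was read immediately after pin transfer of compound or DMSO into medium (DMEM, 10% FBS) without cells.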

[7] = qHTS assay to test for compound auto fluorescence at 535 nm (green) in HEK293 cell free culture (AID 720682)
Method in brief: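 Cell-free medium (DMEM, 10% FBS) receives compound or DMSO by pintool. Plate read directly at Ex 485/Em 535 nm. Signal converted to fluorescein equivalency.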

[8] = qHTS assay to test for compound auto fluorescence at 590 nm (red) in HEK293 cell free culture (AID 720683)
Method in brief: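 Red-channel autofluorescence of compounds in culture medium (DMEM, 10% FBS), no cells, measured at 540/590 nm. Rose Bengal sodium is the reference fluorophore for equivalence.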

[9] = qHTS assay to test for compound auto fluorescence at 590 nm (red) in HepG2 cell free culture (AID 720684)
Method in brief: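 No cells present: MEM + 10% FBS only. Compound pinned in, red label read (540/590 nm). Activity = fluorescence equivalent to Rose Bengal sodium.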

[10] = qHTS assay to test for compound auto fluorescence at 460 nm (blue) in HepG2 cell free culture (AID 720685)
Method in brief: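 Cell-free plates of MEM plus 10% FBS received 23 nL compound or DMSO vehicle; blue-channel (405/460 nm) intensity scored against triamterene as reference fluorophore.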

[11] = qHTS assay to test for compound auto fluorescence at 460 nm (blue) in HepG2 cells (AID 720687)
Method in brief: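 Blue-channel autofluorescence (Ex/Em 405/460 nm, triamterene-equivalent) was measured after 1 hr compound exposure at 37 C, 5% CO2. Cells were HepG2, plated overnight at 37 C in MEM plus 10% FBS.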

[12] = qHTS assay for small molecule agonists of the p53 signaling pathway - cell viability (AID 651633; calls by dose curve;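 also: p53RE-bla HCT reporter cells with a stable beta-lactamase p53 reporter; series mostly up to about 83 µM; nearly all actives have a fitted effect of over 30% in size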)
Method in brief: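 Viability counter-read: CellTiter-Glo luminescence (30 min, room temperature) in the same p53RE-bla plates. These plates had been exposed to compounds for 16 h at 37 C.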

[13] = qHTS assay for small molecules that induce genotoxicity in human embryonic kidney cells expressing luciferase-tagged ATAD5 - cell viability (AID 651634; calls by dose curve; also: nearly all actives have a fitted effect of over 25% in size)
Method in brief: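 Cells (HEK293T, luciferase-tagged ATAD5) are seeded at 2,000 per well, dosed with compound or DMSO vehicle, and incubated 15.5 hr at 37C and 5% CO2. CellTiter-Fluor is added for 30 min before fluorescence is measured.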

[14] = qHTS assay to test for compound auto fluorescence at 590 nm (red) in HepG2 cells (AID 720674)
Method in brief: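 Red autofluorescence (Ex/Em 540/590 nm, Rose Bengal sodium equivalents) was measured in HepG2 cells, 2,000 per well in MEM plus 10% FBS, plated overnight at 37 C. Readings were taken 1 hr after adding 23 nL compound or DMSO, at 37 C and 5% CO2.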

[15] = qHTS assay to test for compound auto fluorescence at 460 nm (blue) in HEK293 cells (AID 720678)
Method in brief: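 HEK293, 2,000 cells/well, 10% dialyzed FBS; attach 4-5 hr 37C; pin compound or DMSO; o/n 37C/5% CO2; fluorescence 405/460 nm; triamterene-equivalent units.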

[16] = qHTS assay to test for compound auto fluorescence at 535 nm (green) in HEK293 cells (AID 720680)
[17] = qHTS assay to test for compound auto fluorescence at 535 nm (green) in HepG2 cell free culture (AID 720686)
[18] = target: Glucocorticoid receptor (Homo sapiens) (UniProt P04150); experiment: qHTS assay to identify small molecule agonists of the glucocorticoid receptor (GR) signaling pathway (AID 720691; active = well fitted activation curve with a large enough effect in the signal ratio in the repeat runs, not every such curve was filed as active; the % refers to the signal ratio)
Method in brief: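 Steps: seed GR-bla HeLa cells, incubate 4 h at 37 C/5% CO2; pin-transfer DMSO-dissolved compounds; incubate 18 h at 37 C; add LiveBLAzer B/G FRET substrate; after 2 h at room temperature, measure fluorescence.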

[19] = target: Glucocorticoid receptor (Homo sapiens) (UniProt P04150); experiment: qHTS assay to identify small molecule antagonists of the glucocorticoid receptor (GR) signaling pathway (AID 720692; active = well fitted inhibition curve with a large enough effect in the signal ratio in the repeat runs, not every such curve was filed as active; the % refers to the signal ratio)
Method in brief: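 Antagonism was scored as loss of dexamethasone-driven (5 nM final) reporter signal in HeLa cells bearing a glucocorticoid response element–beta-lactamase construct, after 18 h compound exposure at 37 C and 2 h FRET substrate loading.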

Measured: Potency

Chain of Glucocorticoid receptor (Homo sapiens) (P04150 whole entry, looked up): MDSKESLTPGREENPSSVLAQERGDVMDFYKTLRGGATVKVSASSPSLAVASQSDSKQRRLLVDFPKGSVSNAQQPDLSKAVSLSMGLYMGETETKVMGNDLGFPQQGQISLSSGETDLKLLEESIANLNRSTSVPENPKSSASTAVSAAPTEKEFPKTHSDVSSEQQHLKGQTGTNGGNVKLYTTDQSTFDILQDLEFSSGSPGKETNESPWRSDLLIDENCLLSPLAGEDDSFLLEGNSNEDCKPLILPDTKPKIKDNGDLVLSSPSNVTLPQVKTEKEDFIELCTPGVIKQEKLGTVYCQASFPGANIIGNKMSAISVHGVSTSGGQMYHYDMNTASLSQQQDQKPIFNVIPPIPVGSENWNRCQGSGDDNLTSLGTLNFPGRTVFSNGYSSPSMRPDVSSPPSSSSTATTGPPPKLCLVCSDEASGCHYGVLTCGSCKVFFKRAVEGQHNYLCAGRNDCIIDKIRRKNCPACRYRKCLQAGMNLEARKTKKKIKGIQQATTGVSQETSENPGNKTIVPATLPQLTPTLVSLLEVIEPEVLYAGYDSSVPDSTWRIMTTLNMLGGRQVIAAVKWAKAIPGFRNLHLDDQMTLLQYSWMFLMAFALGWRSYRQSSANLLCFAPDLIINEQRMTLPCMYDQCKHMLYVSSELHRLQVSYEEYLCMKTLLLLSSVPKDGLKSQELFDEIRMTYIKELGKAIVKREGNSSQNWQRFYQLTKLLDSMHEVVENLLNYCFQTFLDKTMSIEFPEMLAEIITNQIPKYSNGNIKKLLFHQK

Nc1nc2ccc([N+](=O)[O-])cc2s1
active: [3] 4.33 µM
inactive: [1] | [2] | [4] | [5] | [6] | [7] | [8] | [9] | [10] | [11]

O=C(/C=C/c1ccccc1)OCCc1ccccc1
inactive: [12] | [13] | [2] | [14] | [4] | [15] | [5] | [16] | [6] | [7] | [8] | [9] | [10] | [17] | [11] | [18]

O=c1cc(-c2ccccc2)oc2ccc3ccccc3c12
inactive: [13] | [14] | [4] | [5] | [16] | [6] | [7] | [8] | [9] | [10] | [11]
active: [1] 0.077 µM | [2] 24.3 µM | [3] 8.63 µM

C=C(C)C(=O)OCCOCCOC(=O)C(=C)C
inactive: [1] | [13] | [2] | [3] | [14] | [4] | [5] | [6] | [7] | [8] | [9] | [10] | [11]

O=C1c2ccccc2C(=O)C1c1nc2ccccc2c(Br)c1O
active: [3] 21.7 µM
inactive: [12] | [13] | [2] | [14] | [4] | [5] | [16] | [7] | [8] | [9] | [10] | [17] | [11] | [18] | [19]
